Measurements from the OligoGym collection.
Also: reference of the scale not given here.

The sequences below were run against DSPP (assay: pooled miR-30 sensor sort-seq; sequence = guide strand). Conditions: shRNA.
In the case of TTCTCTATGGTTGAGCTTCTGG, the sensor-assay potency score (higher = more potent) is reported as -0.413.
TACTATCTGAATTTTGACCTAT gave a sensor-assay potency score (higher = more potent) of 0.43.
TGTACTGACACATTTGATCTTG showed a sensor-assay potency score (higher = more potent) of 0.307.
Work on TTTTTCGACATGTCTCTCCAGT yielded a sensor-assay potency score (higher = more potent) of -0.00978.
TTACTGTCACTATCACTGCTGT was tested, and the sensor-assay potency score (higher = more potent) was -0.164.
For TTCACTTGTATTACCCTCGTTT, the sensor-assay potency score (higher = more potent) was 0.22.
Work on TTGCTGTCACTGCTGTCGCTGC yielded a sensor-assay potency score (higher = more potent) of -0.804.

These sequences were tested against DTNBP1 in the same assay as above. Conditions: shRNA.
In the case of TTCCTCAAAAAACTTCTGCCGC, the sensor-assay potency score (higher = more potent) is reported as -0.552.
ATTTTTCTTGTAATTCTCCAGT gave a sensor-assay potency score (higher = more potent) of -0.545.
TCACTTAAAGTCTTCAGCCCGG gave a sensor-assay potency score (higher = more potent) of -0.801.
Sequence TAAGTCTTCCAGATGCAGCAGG has a sensor-assay potency score (higher = more potent) of -0.317.
TTTCTTGTAATTCTCCAGTTGC gave a sensor-assay potency score (higher = more potent) of -0.554.
For TATTTTTCTTGTAATTCTCCAG, the sensor-assay potency score (higher = more potent) was -0.412.
TCATCGGACTGAACAACGGGGG was tested, and the sensor-assay potency score (higher = more potent) was -0.232.
Sequence TTTTCTTGTAATTCTCCAGTTG has a sensor-assay potency score (higher = more potent) of -0.365.
TCTAGTTCAGCTTTGAAGGTTT gave a sensor-assay potency score (higher = more potent) of 0.0978.
Work on TAAAACAACCTGGCTTTCCAGG yielded a sensor-assay potency score (higher = more potent) of -0.923.
In the case of TTTGCTTCTCTTGACTTGTCAC, the sensor-assay potency score (higher = more potent) is reported as 0.23.
TGACTTGTCACTTAAAGTCTTC was tested, and the sensor-assay potency score (higher = more potent) was -0.418.

These sequences were tested against DTX1 in the same assay as above. Conditions: shRNA.
For TTCTTTTGTAGAACTGCTCAGT, the sensor-assay potency score (higher = more potent) was -0.299.
For TAGATGAGGTAGCAGAAGCCTA, the sensor-assay potency score (higher = more potent) was -1.12.
Sequence TTGCGGTGAACTTCTTCCCGGG has a sensor-assay potency score (higher = more potent) of -0.0133.
TGTCTCTTCTCTTCCAGCCTGG showed a sensor-assay potency score (higher = more potent) of 0.154.
In the case of TTGTTGGGTAGATAGCAGTGGC, the sensor-assay potency score (higher = more potent) is reported as -0.92.
TTTGTAGAACTGCTCAGTCATC showed a sensor-assay potency score (higher = more potent) of -1.13.
TTCACCTTCTGCATGTATCTTC was tested, and the sensor-assay potency score (higher = more potent) was 0.43.
For TTGAAGTAGATGAGGTAGCAGA, the sensor-assay potency score (higher = more potent) was -0.853.
Sequence TGTATCTTCGAACCACATCCTC has a sensor-assay potency score (higher = more potent) of -0.0113.
With TTTTGAAAAGAGCAATCGCTGG the sensor-assay potency score (higher = more potent) was -0.945.
TCTAGGTAGCTAGCGTCCGGGT showed a sensor-assay potency score (higher = more potent) of -1.53.
TTGACCAGCAGGCACTGCTGGC was tested, and the sensor-assay potency score (higher = more potent) was -1.17.
TTTAAGGTGCTTCTTCTTGGTC gave a sensor-assay potency score (higher = more potent) of -0.486.
With TGTCTAGGTAGCTAGCGTCCGG the sensor-assay potency score (higher = more potent) was -0.967.
With TTGGTCTTGCGGCACACCCCGG the sensor-assay potency score (higher = more potent) was -0.985.
In the case of TATCTTCGAACCACATCCTCGG, the sensor-assay potency score (higher = more potent) is reported as 0.116.
With TCTTCGAACCACATCCTCGGGA the sensor-assay potency score (higher = more potent) was -0.159.
In the case of TATTTCTCCACCCACAGTGGGA, the sensor-assay potency score (higher = more potent) is reported as -0.561.
TTGGATCCAAACTCGGTCTTGT was tested, and the sensor-assay potency score (higher = more potent) was 0.0701.
TTTGAAAAGAGCAATCGCTGGC showed a sensor-assay potency score (higher = more potent) of 0.224.
TTCATCTGCGACATGCTGTTGA showed a sensor-assay potency score (higher = more potent) of 0.174.
